Measurements taken from PubChem BioAssay AID1159580 (chemical genetic matrix, 2015).
The whole screen tested about 5,500 compounds, of which about 2,000 (36%) were called active. Not shown: some 18% with an inconclusive outcome. No stated cut-off is given here; in the data, active means normalized growth mostly below about 0.91 (no sharp cut-off); inconclusive means no clear call, values can overlap the other calls; inactive means mostly above about 0.92. The list shows a part of the results.

Experiment: chemical genetic growth profiling, strain panel (AID 1159580);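 further: tested at 20 µM; growth read once vehicle control cultures reached saturation at 30 °C; 1 = growth at the plate median or of vehicle wells; lower values mean less growth of the strain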
Details: growth OD

Measured: normalized growth

Cc1occc(=O)c1/C=C/O
inactive: S. cerevisiae deletion strains, locus YBR021W, strain FUR4, active compounds read low 0.994 | S. cerevisiae deletion strains, locus YBR229C, strain ROT2, active compounds read low 1 | S. cerevisiae deletion strains, locus YCL029C, strain bik1, active compounds read low 1.02 | S. cerevisiae deletion strains, locus YDL035C, strain GPR1, active compounds read low 0.999 | S. cerevisiae deletion strains, locus YDL074C, strain BRE1, active compounds read low 1.01 | S. cerevisiae deletion strains, locus YDL101C, strain DUN1, active compounds read low 1 | S. cerevisiae deletion strains, locus YDL134C, strain PPH21, active compounds read low 0.997 | S. cerevisiae deletion strains, locus YDL185W, strain tfp1, active compounds read low 1.03 | S. cerevisiae deletion strains, locus YDL192W, strain arf1, active compounds read low 1.02 | S. cerevisiae deletion strains, locus YDR101C, strain arx1, active compounds read low 0.989 | S. cerevisiae deletion strains, locus YDR150W, strain NUM1, active compounds read low 0.999 | S. cerevisiae deletion strains, locus YDR162C, strain NBP2, active compounds read low 0.991 | S. cerevisiae deletion strains, locus YDR318W, strain mcm21, active compounds read low 1.01 | S. cerevisiae deletion strains, locus YDR388W, active compounds read low 1.01 | S. cerevisiae deletion strains, locus YDR502C, strain sam2, active compounds read low 0.995 | S. cerevisiae deletion strains, locus YEL061C, strain CIN8, active compounds read low 1 | S. cerevisiae deletion strains, locus YER110C, active compounds read low 1.02 | S. cerevisiae deletion strains, locus YER155C, strain BEM2, active compounds read low 0.996 | S. cerevisiae deletion strains, locus YER167W, strain BCK2, active compounds read low 0.996 | S. cerevisiae deletion strains, locus YGL078C, strain dbp3, active compounds read low 1.03 | S. cerevisiae deletion strains, locus YGL086W, strain mad1, active compounds read low 0.989 | S. cerevisiae deletion strains, locus YGL248W, strain PDE1, active compounds read low 0.995 | S. cerevisiae deletion strains, locus YGR078C, strain PAC10, active compounds read low 0.996 | S. cerevisiae deletion strains, locus YGR135W, strain pre9, active compounds read low 1.02 | S. cerevisiae deletion strains, locus YGR252W, strain gcn5, active compounds read low 0.985 | S. cerevisiae deletion strains, locus YHR030C, strain SLT2, active compounds read low 1 | S. cerevisiae deletion strains, locus YHR079C, strain IRE1 (second series), active compounds read low 1.02 | S. cerevisiae deletion strains, locus YHR094C, strain hxt1, active compounds read low 1.01 | S. cerevisiae deletion strains, locus YHR129C, strain ARP1, active compounds read low 1 | S. cerevisiae deletion strains, locus YHR200W, strain rpn10, active compounds read low 1.01 | S. cerevisiae deletion strains, locus YIL066C, strain RNR3, active compounds read low 1 | S. cerevisiae deletion strains, locus YIL073C, strain SPO22, active compounds read low 1.03 | S. cerevisiae deletion strains, locus YIL125W, strain kgd1, active compounds read low 1.01 | S. cerevisiae deletion strains, locus YIR030C, strain dcg1, active compounds read low 1.01 | S. cerevisiae deletion strains, locus YJL095W, strain BCK1, active compounds read low 0.989 | S. cerevisiae deletion strains, locus YJL134W, strain LCB3, active compounds read low 1.01 | S. cerevisiae deletion strains, locus YJL168C, strain set2, active compounds read low 1.01 | S. cerevisiae deletion strains, locus YJL187C, strain SWE1 (second series), active compounds read low 0.998 | S. cerevisiae deletion strains, locus YJR043C, strain POL32, active compounds read low 0.991 | S. cerevisiae deletion strains, locus YJR075W, strain HOC1, active compounds read low 0.995 | S. cerevisiae deletion strains, locus YKL009W, strain mrt4, active compounds read low 1.01 | S. cerevisiae deletion strains, locus YKL068W, active compounds read low 1.01 | S. cerevisiae deletion strains, locus YKL085W, strain MDH1 (second series), active compounds read low 1.02 | S. cerevisiae deletion strains, locus YKL085W, strain MDH1, active compounds read low 1.02 | S. cerevisiae deletion strains, locus YKL190W, strain CNB1, active compounds read low 1.01 | S. cerevisiae deletion strains, locus YKR001C, strain vps1, active compounds read low 1.01 | S. cerevisiae deletion strains, locus YLR039C, strain RIC1, active compounds read low 1.02 | S. cerevisiae deletion strains, locus YLR058C, strain SHM2, active compounds read low 1 | S. cerevisiae deletion strains, locus YLR102C, strain apc9, active compounds read low 1.01 | S. cerevisiae deletion strains, locus YLR262C, strain YPT6, active compounds read low 1.07 | S. cerevisiae deletion strains, locus YLR268W, strain sec22, active compounds read low 1.01 | S. cerevisiae deletion strains, locus YLR330W, strain CHS5, active compounds read low 1 | S. cerevisiae deletion strains, locus YLR342W, strain FKS1 (second series), active compounds read low 1.01 | S. cerevisiae deletion strains, locus YLR371W, strain rom2, active compounds read low 1.02 | S. cerevisiae deletion strains, locus YLR418C, strain cdc73, active compounds read low 0.977 | S. cerevisiae deletion strains, locus YML016C, strain PPZ1, active compounds read low 1 | S. cerevisiae deletion strains, locus YML032C, strain rad52, active compounds read low 1.01 | S. cerevisiae deletion strains, locus YML124C, strain tub3, active compounds read low 1.01 | S. cerevisiae deletion strains, locus YMR078C, strain ctf18, active compounds read low 1 | S. cerevisiae deletion strains, locus YMR223W, strain ubp8, active compounds read low 0.997 | S. cerevisiae deletion strains, locus YMR263W, strain SAP30, active compounds read low 0.999 | S. cerevisiae deletion strains, locus YMR307W, strain GAS1, active compounds read low 1.02 | S. cerevisiae deletion strains, locus YNL067W, strain RPL9B, active compounds read low 0.993 | S. cerevisiae deletion strains, locus YNL153C, strain GIM3, active compounds read low 0.994 | S. cerevisiae deletion strains, locus YNL233W, strain BNI4, active compounds read low 0.974 | S. cerevisiae deletion strains, locus YNL250W, strain rad50, active compounds read low 1.01 | S. cerevisiae deletion strains, locus YNL271C, strain bni1, active compounds read low 1.04 | S. cerevisiae deletion strains, locus YNL298W, strain CLA4, active compounds read low 1.02 | S. cerevisiae deletion strains, locus YNL307C, strain MCK1, active compounds read low 1.02 | S. cerevisiae deletion strains, locus YNR052C, strain pop2, active compounds read low 1.01 | S. cerevisiae deletion strains, locus YOL006C, strain TOP1, active compounds read low 0.981 | S. cerevisiae deletion strains, locus YOL012C, strain htz1 0.887 | S. cerevisiae deletion strains, locus YOL147C, strain pex11, active compounds read low 1.01 | S. cerevisiae deletion strains, locus YOR061W, strain CKA2, active compounds read low 1.01 | S. cerevisiae deletion strains, locus YOR069W, strain VPS5, active compounds read low 1 | S. cerevisiae deletion strains, locus YOR136W, strain idh2, active compounds read low 1.02 | S. cerevisiae deletion strains, locus YOR144C, strain elg1, active compounds read low 1.01 | S. cerevisiae deletion strains, locus YOR184W, strain ser1, active compounds read low 1 | S. cerevisiae deletion strains, locus YOR316C, strain cot1, active compounds read low 1.03 | S. cerevisiae deletion strains, locus YPL241C, strain CIN2, active compounds read low 1 | S. cerevisiae deletion strains, locus YPR119W, strain clb2, active compounds read low 1.02 | S. cerevisiae deletion strains, locus YPR141C, strain kar3, active compounds read low 1.02 | S. cerevisiae deletion strains, locus YPR163C, strain tif3, active compounds read low 0.994 | S. cerevisiae deletion strains, locus YPR167C, strain met16, active compounds read low 1.02 | S. cerevisiae deletion strains, strain wtn01, active compounds read low 1.03 | S. cerevisiae strains, strain wild type, active compounds read low 1.01
